The text below walks through data of PubChem BioAssay (NCATS).

Records with an inconclusive call do not appear. Where a call stands in place of a potency, no number is given. Unmarked numbers belong to inactive results. Calls of active or inactive are those of the source. Calls follow the shape of the dose curve; as a rule, active = well fitted inhibition curve with a large enough effect; inconclusive = small, poorly fitted or top-dose-only effect; inactive = flat fitted curve, though single readings scatter.

Assay [1] deals with Calcium and integrin-binding protein 1 (Homo sapiens) (UniProt Q99828). The assay can be described thus: Primary qHTS for Identification of Calcium Integrin Binding Protein 1 (CIB1) Competitor (AID 1508620).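 Also: GST tagged CIB1 binding a fluorescein labelled alphaIIb integrin peptide tracer; top concentration of the series differs between compounds.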 The gist of the method: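 Fluorescence polarization competition: CIB1-GST (1 uM final) preincubated with compound 15 min at room temperature, then FITC-labeled alphaIIb peptide (100 nM final) added for another 15 min. Polarization read at Ex 480/Em 540.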
Chain of Calcium and integrin-binding protein 1 (Homo sapiens) (Q99828 whole entry, looked up): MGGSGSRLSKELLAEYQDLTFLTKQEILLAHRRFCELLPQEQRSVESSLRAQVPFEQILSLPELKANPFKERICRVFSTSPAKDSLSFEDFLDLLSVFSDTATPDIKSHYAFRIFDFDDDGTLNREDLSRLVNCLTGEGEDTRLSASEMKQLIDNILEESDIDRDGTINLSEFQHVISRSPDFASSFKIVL

Assay [2] can be described thus: Primary qHTS for inhibitors of nuclear receptor binding SET domain protein 2 (NSD2) in an isogenic RCH-ACV NSD2 p.E1099K mutant (9B) (AID 1645876). Also: nearly all actives have a fitted effect of over 70% in size. Also: potency is read from the fitted curve at half-maximal effect. On the technique in general: In qHTS, concentration-response curves come from the screen itself.

For the compound `CC(=O)N[C@H]1[C@H](O[C@H]2CC[C@@]3(C)C(CC[C@]4(C)C3CC=C3C5CC(C)(C)CC[C@]5(C(=O)O)C(O)C[C@]34C)C2(C)C)O[C@H](CO[C@@H]2O[C@H](C)[C@H](O)[C@H](O)[C@H]2O[C@@H]2OC[C@@H](O)[C@H](O)[C@H]2O)[C@@H](O)[C@@H]1O` (some centres not stated), in assay [1], the Potency entry is “inactive”. In assay [2], the Potency was 2.45 µM (active).
As to `C=C1C(=O)O[C@@H]2/C=C(\C)CC/C=C(\C)CC[C@@H]12`, the Potency entry in assay [1] is “inactive”. In assay [2], the Potency was 14.5 µM (active).
Turning to `C=C(C)C(=O)O[C@H]1C[C@@](C)(O)C2(O)CCC(C)(/C=C3/OC(=O)C(COC)=C31)O2` (some centres not stated), in assay [1], the Potency entry was “inactive”. For the same compound, the Potency in assay [2] is 1.42 µM (active).
For `COc1c2c(nc3occc13)C(CC=C(C)C)(OC)C(O)CC2` (configuration not stated) the same measures were “inactive” and “inactive”.
On to `C/C=C(/C)C(=O)OC1CC(C)(C)CC2C3=CCC4C5(C)CCC(O[C@@H]6O[C@H](C(=O)O)[C@@H](O)[C@H](O)[C@H]6O[C@@H]6O[C@H](CO)[C@H](O)[C@H](O[C@@H]7OC[C@H](O)[C@H](O)[C@H]7O[C@@H]7O[C@H](CO)[C@@H](O)[C@H](O)[C@H]7O)[C@H]6O)C(C)(C)C5CCC4(C)C3(C)C(O)C(O)C12CO` (some centres not stated), for which the activity change, negative = inhibition in assay [1] was -2.71% [at 12.4 µM]. In addition, in assay [2], the Potency was 2.18 µM (active).
In the case of `CC(C)C[C@H](CO)Nc1nc(S[C@@H](C)c2ccccc2)nc2nc(N)sc12`, in assay [1], the Potency entry is “inactive”. The Potency in assay [2] was 26.3 µM (active).
The like results for `C=C(C)C1=C[C@@]2(C)C(=CC1=O)CC[C@@H](O)[C@@H]2C` were, in that order, “inactive” and “inactive”.
In the case of `C/C(=C\Cc1c(O)c(Cl)c(C)c(C=O)c1O)CC/C=C(\C)[C@H]1CC(=O)C(C)(C)O1`, in assay [1], the Potency entry was “inactive”. For the same compound, the Potency in assay [2] is 2.52 µM (active).
Turning to `COc1cc2c(cc1O)C1(Cc3ccc4c(c3C1O)OCO4)[N+](C)([O-])CC2` (configuration not stated), the Potency entry in assay [1] and in assay [2] was “inactive” each time.
`CC(C)(C)[C@H](NC(=O)c1ccc(N)c(Cl)c1)C(=O)N1CCC[C@H]1C(=O)N[C@H](C#N)CC(=O)O`: the Potency entry in assay [1] and in assay [2] was “inactive” in each case.
Turning to `CCNC1(C(N)=O)CN(c2nc(C)nc3c(-c4ccc(Cl)cc4)c(-c4ccccc4Cl)nn23)C1`, in assay [1], the Potency entry was “inactive”. In assay [2], the Potency was 20.5 µM (active).
The like results for `Nc1nc2c(ncn2C2OC3COP(=O)(O)OC3C2O)c(=O)[nH]1` (configuration not stated) were, in that order, “inactive” and “inactive”.
For `CCC(C(C)O)n1ncn(-c2ccc(N3CCN(c4ccc(OCC5COC(Cn6cncn6)(c6ccc(F)cc6F)C5)cc4)CC3)cc2)c1=O` (configuration not stated) the same measures were “inactive” and 2.05 µM (active).
For `C/C=C(\C)C(=O)O[C@H]1C[C@](C)(O)[C@H]2CC=C(C)[C@H]2[C@@H]2OC(=O)[C@H](C)[C@H]21` the same measures were “inactive” and “inactive”.
For the compound `CC1(C)CCCC2(C)C1C(=O)C=C(C(=O)O)C2(O)C(=O)O` (configuration not stated), the Potency entry in assay [1] was “inactive”. For the same compound, the Potency in assay [2] is 25.8 µM (active).
For `COc1cc(-n2cnc3cc(-c4ccc(Cl)cc4)sc3c2=O)ccc1OCCN1CCCC1` the same measures were “inactive” and 7.28 µM (active).
The like results for `CCOC(=O)c1csc(Nc2ccc(Cl)cc2)n1` were, in that order, “inactive” and 18.3 µM (active).
For `CC(=O)OC[C@]12[C@H](OC(C)=O)[C@H](OC(=O)c3ccccc3)[C@@H]3[C@@H](OC(C)=O)[C@]1(OC3(C)C)[C@H](C)C[C@H](OC(C)=O)[C@@H]2OC(=O)c1ccccc1`, the Potency result in assay [1] and in assay [2] was “inactive” throughout.
Turning to `Cn1cc(C2=C(c3coc4ccccc34)C(=O)NC2=O)c2cc(Br)ccc21`, the Potency result in assay [1] is “inactive”. Further, in assay [2], the Potency is 18.4 µM (active).
The like results for `CC(=O)OC1CC(C)C2(CCC3(CC(=O)OC3O)O2)C2(C)CCCC(C)(C)C12` (configuration not stated) were, in that order, “inactive” and “inactive”.
Consider `CC(C)C[C@H](C(=O)O)c1cc(-c2ccc(C(F)(F)F)cc2)cc(-c2ccc(C(F)(F)F)cc2)c1`, for which the Potency entry in assay [1] was “inactive”. For the same compound, the Potency in assay [2] was 9.16 µM (active).
For `COc1cc2nc(N3CCN(C(=O)c4ccco4)C4CCCCC43)nc(N)c2cc1OC` (configuration not stated) the same measures were “inactive” and 2.3 µM (active).
`CN1CCN(c2ccc(Nc3cc(-c4cccc(-n5ccc6cc(C7CC7)cc(F)c6c5=O)c4CO)cn(C)c3=O)nc2)CC1`: the Potency result in assay [1] is “inactive”. For the same compound, the Potency in assay [2] is 20.6 µM (active).
The like results for `C=C[C@H](/C=C\c1ccc(O)cc1)c1ccc(O)cc1` were, in that order, “inactive” and 16.3 µM (active).
In the case of `COc1cc2ncc(-c3ccccc3)nc2cc1OC`, the Potency result in assay [1] is “inactive”. Besides, the Potency in assay [2] was 20.5 µM (active).
For the compound `CCC/C=C/C(=O)O[C@H]1CC(C)(C)CC2[C@@]13[C@H](O)C[C@]1(C)[C@@]2(CCC2[C@@]4(C)CC[C@H](O[C@@H]5O[C@H](C(=O)O)[C@@H](O)[C@H](O[C@@H]6O[C@H](CO)[C@H](O)[C@H](O)[C@H]6O[C@@H]6O[C@@H](C)[C@H](O)[C@@H](O)[C@H]6O[C@@H]6OC[C@](O)(CO)[C@H]6O)[C@H]5O[C@@H]5O[C@H](CO)[C@H](O)[C@H](O)[C@H]5O)C(C)(C)C4CC[C@]21C)O[C@H]3O` (some centres not stated), the activity change, negative = inhibition in assay [1] was 4.06% [at 12.4 µM]. In assay [2], the Potency was 1.73 µM (active).
